Screening data from PubChem BioAssay.
mHTT-CaM PPI inh: inhibitors of human mutant huntingtin-calmodulin interaction; P42858; AlphaScreen His-mHTT/GST-CaM binding, luminescence; inhibition, % at 15 µM; actives 3.6% (n = 190,000); AID 1671202;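 note: 0% = both proteins with DMSO and 100% = one protein alone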
Pf apPOL block: Pf-apPOL DNA polymerase inhibition. Recombinant Pf-apPOL, molecular beacon fluorescence, 1.5 h. inhibition, % at 10 µM. actives 0.25% (n = 210,000). AID 1794808
The depositor's hits bear a star; i = inactive; · = no result shown; + = active, no number; ! = not active in a repeat. Many of the other results were omitted from the sample, so hits are more common in it than they were. Cut-off read from the data, not from the text of the source: active = inhibition above about 50%; inactive = the rest.

SMILES	mHTT-CaM PPI inh	Pf apPOL block
Cn1c(=O)c(NCCCN2CCCc3ccccc32)nc2ccncc21	60*	12
CN(C)S(=O)(=O)N1CCCC2(C1)Nc1ccccc1NC2=NCc1ccccc1 (centres undefined)	54*	-3
O=C(NCCCOc1cccc2cccnc12)c1ccc2c(c1)OCO2	7	-4
COc1ccccc1OCCOc1ccc(Br)cc1	-28	-11
COc1ccccc1NC(=O)c1c(NC(=O)c2ccccc2Cl)sc2c1CCC2	-4	2
O=[N+]([O-])c1ccccc1/C=C/CN1CCN(c2ccc(F)cc2)CC1	24	-22
Cc1nc2cc(-c3noc(COc4ccccc4)n3)ccc2o1	-13	2
CC1=NN(C(=O)c2ccccc2)C(O)(c2ccc(Br)cc2)C1 (centres undefined)	17	-3
O=C(Cc1ccc([N+](=O)[O-])cc1)Nc1ccc2c(c1)OCO2	2	-6
C(=Nc1c2ccccc2nc2ccccc12)c1cccc2c1OCOC2	-3	·
N#Cc1ccc(N2CCN(C(=O)c3ccc(Cl)cc3)CC2)nc1	·	-39
COc1ccc(NC(=O)C2CC(=O)N(CCc3c[nH]c4ccc(F)cc34)C2)c(OC)c1 (centres undefined)	29	-1
CC(C)(C)C(=O)N1CCN(c2ccc(Nc3cccnc3)nn2)CC1	-2	-2
O=[N+]([O-])c1cc(SCc2ccco2)c2c(C3OCCO3)nn(-c3ccccc3)c2c1	78*	-2
Cc1ccc(C)c(S(=O)(=O)Nc2ccc3oc(=O)sc3c2)c1	24	73*
Cc1ccc2nc(-c3ccc(N=Cc4ccc5c(c4)OCO5)cc3O)oc2c1	60*	2
CCOc1ccccc1C1C(C#N)=C(C)NC2=C1C(=O)CC(c1ccc(Cl)cc1)C2 (centres undefined)	52*	1
COc1ccccc1C1C(Oc2ccccc2C)C(=O)N1c1cccc([N+](=O)[O-])c1 (centres undefined)	5	-6
CN(CC#CCC(O)(c1ccccc1)c1ccccc1)Cc1ccccc1	87*	-4
CCOc1ccc(-c2cn3ccn(-c4ccc(OC)cc4)c(=O)c3n2)cc1	0	-8
CN(C)C=Cc1ccnc(-c2cc(C=CN(C)C)ccn2)c1	·	66*
CC1(C)CC(N2COc3ccc4c5c(oc4c3C2)C(=O)c2ccccc2C5=O)CC(C)(C)N1	96*!	37
Cc1cc(C)c(C(=O)N2CCC(CC(=O)NCCCN3CCOCC3)CC2)[nH]1	-5	-4
OC(COCC(c1ccccc1)c1ccccc1)Cn1cnc2ccccc21 (centres undefined)	56*	-4
Cc1cc(Cl)ccc1NC(=O)CSc1cccc2cccnc12	18	-6
SMILES	mHTT-CaM PPI inh	Pf apPOL block
Cc1cccc(NC(=O)c2cccs2)n1	·	0
COc1ccc(-n2c(=O)c3c4c(sc3n3cnnc23)CCCC4)cc1	7	1
Cc1cccc(N(CC(=O)Nc2ccccc2Cl)S(=O)(=O)c2ccccc2)c1C	-8	-8
Cc1nc2c(SCC(=O)NCc3ccco3)nnc(-c3ccccc3)c2s1	53*	40
COc1ccc(/C=C2/N=C(c3cccc(Cl)c3Cl)OC2=O)cc1OC	11	-2
CC(=O)N1N=C(c2c(-c3ccccc3)c3cc(Cl)ccc3[nH]c2=O)CC1c1ccccc1Cl (centres undefined)	93*	-2
O=C(OCCSc1sccc1[N+](=O)[O-])c1ccc(Cl)cc1	·	4
CCCCOC(=O)c1ccc(NC(=O)c2cc3cccnc3n(CC)c2=O)cc1	-6	2
CC1(C)Cc2cccc(C(=O)Nc3ccc(-c4csnn4)cc3)c2O1	·	17
c1ccc(N/N=C2/C/C(=N\Nc3ccccc3)c3ccccc32)cc1	91*	·
CC(=O)N1N=C(c2c(-c3ccccc3)c3cc(Cl)ccc3[nH]c2=O)CC1c1ccccc1F (centres undefined)	18	-2
COc1ccc(CC(=O)N2CCc3ccccc3C2)cc1	4	-5
Cc1cccc(NC(=O)C2CC(=O)N(c3ccc(Br)cc3)C2)n1 (centres undefined)	9	1
CC(=O)N1CCc2sc(C(=O)N3CCN(c4ccccn4)CC3)cc2C1	10	0
COc1cccc(C=Nc2ccc(S(=O)(=O)Nc3ccccn3)cc2)c1OC	2	-4
COc1ccccc1C(=O)Nc1cnc(N2CCCC2)nc1	-3	-2
Cc1ccc(-n2nc3c(c2NC(=O)c2cc(Cl)ccc2[N+](=O)[O-])CS(=O)(=O)C3)cc1	12	-6
COCCNC(=O)c1cnn2c(C)c(Cc3cc(C)ccc3C)c(C)nc12	31	-9
COc1cc(O)c(CN2CCCC2)c2oc(-c3ccccc3)cc(=O)c12	3	0
O=C(Nc1cccnc1)c1ccc([N+](=O)[O-])o1	-4	6
Clc1ccc(C2=CC(c3ccc(Br)cc3)n3nnnc3N2)cc1 (centres undefined)	2	-2
N#CC1=C(N)Oc2cc(O)c(Cl)cc2C1c1ccccc1Cl (centres undefined)	2	8
CCC(CO)NCC(O)CN1c2ccccc2Sc2ccccc21 (centres undefined)	10	-1
COc1cc(OC)cc(C(=O)Nc2c3c(nn2-c2cccc(C)c2)CSC3)c1	22	-1
CC(=O)N1CCc2[nH]c3ccc(C(=O)NCCc4ccc(F)cc4)cc3c2C1	52*	-8
SMILES	mHTT-CaM PPI inh	Pf apPOL block
COc1ccc(C(=O)Nc2ccccc2C(N)=O)cc1	6	-2
Cc1ccc(S(=O)(=O)N=C2NC(=O)/C(=C/c3ccccn3)S2)cc1	5	0
COc1ccc2[nH]cc(CCN3CC(C(=O)Nc4ccc(C)cc4C)CC3=O)c2c1 (centres undefined)	12	-3
COc1cc(OC)c2c(-c3cccc(-c4cccc(C)c4)c3)cc(=O)oc2c1	-6	-8
CC1CCCC(N2CC(=O)N(Cc3ccccc3)C(c3ccc(F)cc3)C2=O)C1C (centres undefined)	-3	-6
COc1ccc(N2C(=O)C3C4c5ccccc5C(C)(c5ccccc54)C3C2=O)c([N+](=O)[O-])c1 (centres undefined)	29	-1
CCN(Cc1ccccc1)S(=O)(=O)c1ccccc1Br	-61	-3
CCC(=O)NC(c1ccc2c(c1)OCO2)c1cc(Cl)c2cccnc2c1O (centres undefined)	96*	-2
CCNC(=O)c1cncc(-c2ccc(F)cc2F)c1	5	38
O=C1CCN(CCc2ccccc2)CCN1[C@H](COc1ccccc1)c1ccccc1	100*	1
Cc1ccccc1NC(=O)c1cc(S(=O)(=O)N2CCCCC2)ccc1Cl	-4	2
COc1ccc(I)cc1S(=O)(=O)n1nnc2ccccc21	89*	-11
CCC(C)(C)C1CCc2c(sc(N)c2C#N)C1 (centres undefined)	·	97*
COC(=O)Oc1ccc2c(=O)c(-c3ccccc3Cl)coc2c1	61*!	-4
O=C(Nc1ccc(-c2nc3ccccc3s2)cc1)c1ncn[nH]1	54*	-6
COc1cc(C2C(C#N)=C(N)Oc3n[nH]c(-c4ccc5c(c4)OCO5)c32)cc(Cl)c1O (centres undefined)	21	-9
O=C(Nc1cccc(C(F)(F)F)c1)c1coc(=O)c2ccccc12	11	-3
COc1ccc(C(=O)N2CCCC(c3cccc(C(=O)NCCCOC(C)C)c3)C2)cc1 (centres undefined)	21	1
CC1CCC2(CC1)OCC(C(=O)N(C)C(C)C)N2C(=O)C1CCCC1 (centres undefined)	-7	0
Cc1ccccc1OCCn1cc(C=C2C(=O)NC(=O)NC2=O)c2ccccc21	51*	-60
CN(CC(O)COCc1ccccc1)C1CCCCC1 (centres undefined)	-4	-4
O=[N+]([O-])c1ccc(OS(=O)(=O)c2ccc3ccccc3c2)c2ncccc12	100*	·
CCCCCCN1C[C@H](n2cc(C3CC3)nn2)[C@@H](O)C[C@@H]1c1ccccc1	99*	0
